The panel holds about 83,000 compounds, 20% with a hit somewhere; the sample as a whole holds those more often.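 Single-dose data. Exposure time 48 hours. Values below 10 considered active.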 Activity calls are given as the source filed them.
What was measured:
Assay in all cases: NCI-60 one-dose screen, 48 h (100 = growth as untreated, 0 = no growth, -100 = all killed)
[1] = test system: NCI-H23 lung; conditions: 10 µM unless noted
[2] = test system: NCI-H226 lung; conditions: 10 µM unless noted
[3] = test system: HOP-62 NSCLC; conditions: 10 µM unless noted
[4] = test system: NCI-H460 lung; conditions: 10 µM unless noted
[5] = test system: HOP-92 NSCLC; conditions: 10 µM
[6] = test system: NCI-H522 lung; conditions: 10 µM unless noted
[7] = test system: A549/ATCC NSCLC; conditions: 10 µM unless noted
[8] = test system: 786-0 renal; conditions: 10 µM unless noted
[9] = test system: COLO 205 colon; conditions: 10 µM unless noted
[10] = test system: DU-145 prostate; conditions: 10 µM unless noted
[11] = test system: K-562 leukemia; conditions: 10 µM unless noted
[12] = test system: MALME-3M melanoma; conditions: 10 µM unless noted
[13] = test system: MDA-MB-231 breast; conditions: 10 µM unless noted
[14] = test system: RXF 393 renal; conditions: 10 µM unless noted
[15] = test system: SF-268 CNS; conditions: 10 µM unless noted
[16] = test system: SF-295 CNS; conditions: 10 µM unless noted
[17] = test system: SF-539 CNS; conditions: 10 µM unless noted
[18] = test system: UACC-257 melanoma; conditions: 10 µM unless noted
[19] = test system: M14 melanoma; conditions: 10 µM unless noted
[20] = test system: NCI-H322M lung; conditions: 10 µM unless noted

Measured: growth

O=C(/C=C/c1ccc(F)cc1)c1ccc(O)cc1
inactive: [1] 95.6% | [2] 105% | [3] 107% | [4] 103% | [5] 109% | [6] 90.1% | [7] 92.2% | [8] 95.2% | [9] 112% | [10] 95.5% | [11] 58.7% | [12] 118% | [13] 100% | [14] 105% | [15] 101% | [16] 104% | [17] 93.7% | [18] 95.5%

COc1cc(Cn2cc3c(c2)-c2onc(CN4CCCC4)c2CC3)cc(OC)c1OC
inactive: [1] 86% | [2] 88.4% | [3] 92.8% | [4] 109% | [5] 92.3% | [6] 84.2% | [7] 100% | [8] 99.4% | [9] 109% | [10] 75.6% | [11] 59.9% | [12] 66.5% | [13] 91.3% | [15] 91.4% | [16] 85.8% | [17] 92.7% | [18] 97.1%

CCNC(=O)N1CCc2cc(OC)c(OCCc3ccc(OC)cc3)cc2C1c1ccc([N+](=O)[O-])cc1C (stereo unspecified)
inactive: [1] 21.2% | [2] 38% | [3] 25.9% | [7] 11.7% | [8] 18.2% | [9] 25.8% | [10] 20.7% | [11] 13.7% | [12] 63.8% | [13] 17.7% | [15] 32% | [16] 10.8% | [18] 46.6% | [19] 23.4%
active: [4] 2.37% | [6] -8.41% | [14] -9.58% | [17] 9.83%

CCO/C=N/C1=C(C#N)C(c2ccc(OC)cc2)c2sc3c(C)cccc3c2O1 (stereo unspecified)
inactive: [1] 25.4% | [2] 57% | [3] 40.8% | [7] 27.3% | [8] 40.8% | [9] 16.1% | [10] 22% | [11] 12.6% | [12] 60.6% | [13] 27.5% | [15] 54.1% | [18] 88.7%
active: [4] 9.13% | [6] -3.87% | [14] -23.9% | [16] 1.06% | [17] -11.6% | [19] 5.22%

COc1cc(OC)c(S(N)(=O)=O)cc1C(=O)/C=C/c1ccc(Cl)cc1
inactive: [8] 13.8% | [12] 61.4% | [13] 11.5% | [18] 73.6% | [19] 19.9%
active: [1] 6.85% | [2] -26% | [3] 9.71% | [4] -11.2% | [6] -6.47% | [7] 6.83% | [9] -30% | [10] 5.02% | [11] 7.15% | [14] -40.4% | [15] 6.79% | [16] 1.14% | [17] 0.148%

Nc1nc(N)c2c(n1)NC(c1ccc(Cl)cc1)CC(c1ccc(Nc3nc(NCCO)nc(N4CCOCC4)n3)cc1)=N2 (stereo unspecified)
inactive: [1] 85.2% | [2] 82% | [20] 95.5% | [4] 79.8% | [7] 86.3% | [8] 67.8% | [9] 72.6% | [10] 86.1% | [11] 31.1% | [13] 80.5% | [14] 61.2% | [15] 61.8% | [16] 76.2% | [17] 78.4% | [18] 84.6% | [19] 88.1%

O=C(CN1CCN(c2cc(=O)[nH]c3ccc(F)cc23)CC1)Nc1ccc(Cl)cc1
active: [14] -3.61%
inactive: [1] 61.9% | [2] 16.5% | [20] 80.2% | [4] 41.1% | [6] 13.1% | [7] 71.8% | [8] 36.3% | [9] 112% | [10] 78.1% | [11] 78.8% | [13] 62.2% | [15] 38.3% | [16] 67.2% | [17] 56.9% | [18] 65% | [19] 85%

COc1cc(OC)cc(C(=O)Nc2cccc(C#Cc3cccc4[nH]nc(N)c34)c2)c1
inactive: [2] 30.8% | [20] 53.6% | [3] 39% | [4] 13% | [5] 43% | [7] 33.7% | [8] 46.5% | [10] 28.6% | [12] 40.5% | [13] 19.1% | [15] 33% | [16] 27.5% | [18] 53.4%
active: [6] 2.45% | [9] 6.38% | [11] 8.84% | [14] -19.4% | [17] -63.9% | [19] -2.56%
